Laboratory results published in the supplement of paper PMC6555819.

Experiments:
Experiment in all cases: PBM binding z-score (relative to random genomic background probes); higher = stronger binding; sequences stand for … in GC…GCGATTGACAGCGTAGAATGAAGG
[1] = test system: PPARg:RXRa DBDmut IVT, anti-RXR (DBD mutation: RXRa K156A/R161A, NR concentration 270 nM, RXRa partner concentration 90 nM)
Method in brief: (§1)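 Scanned fluorescence from custom Agilent 4×180K protein-binding microarrays was regression-normalized. Binding z-scores use random background probes as reference. Ligand-free nuclear receptor dimers were incubated on the arrays for 1 h and detected with antibodies against each partner (one per run).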

[2] = test system: PPARg:RXRa IVT, anti-PPARg (NR concentration 270 nM, RXRa partner concentration 90 nM)
Method in brief: as §1

[3] = test system: PPARg DBDmut:RXRa IVT, anti-PPARg (DBD mutation: PPARg1 K132A/R137A, NR concentration 270 nM, RXRa partner concentration 90 nM)
Method in brief: as §1

[4] = test system: PPARg DBDmut IVT, anti-PPARg (DBD mutation: PPARg1 K132A/R137A, NR concentration 270 nM)
Method in brief: as §1

[5] = test system: PPARg homodimer (NR concentration 180 nM)
Method in brief: as §1

[6] = test system: PXR:RXRa (NR concentration 270 nM, RXRa partner concentration 90 nM)
Method in brief: as §1

[7] = test system: PXR homodimer (NR concentration 270 nM)
Method in brief: as §1

[8] = test system: RARa:RXR (NR concentration 270 nM, RXRa partner concentration 90 nM)
Method in brief: as §1

[9] = test system: RARa homodimer (NR concentration 270 nM)
Method in brief: as §1

[10] = test system: RARb:RXRa (NR concentration 270 nM, RXRa partner concentration 90 nM)
Method in brief: as §1

[11] = test system: RARb homodimer (NR concentration 270 nM)
Method in brief: as §1

[12] = test system: RARg:RXRa (NR concentration 270 nM, RXRa partner concentration 90 nM)
Method in brief: as §1

[13] = test system: RARg homodimer (NR concentration 270 nM)
Method in brief: as §1

[14] = test system: RXRa DBDmut IVT, anti-RXR (DBD mutation: RXRa K156A/R161A, NR concentration 90 nM)
Method in brief: as §1

[15] = test system: RXRa homodimer (NR concentration 180 nM)
Method in brief: as §1

[16] = test system: THRa:RXRa (NR concentration 90 nM, RXRa partner concentration 90 nM)
Method in brief: as §1

[17] = test system: THRa homodimer (NR concentration 90 nM)
Method in brief: as §1

[18] = test system: VDR homodimer (NR concentration 270 nM)
Method in brief: as §1

Row | Sequence | PBM binding z-score [1] | PBM binding z-score [2] | PBM binding z-score [3] | PBM binding z-score [4] | PBM binding z-score [5] | PBM binding z-score [6] | PBM binding z-score [7] | PBM binding z-score [8] | PBM binding z-score [9] | PBM binding z-score [10] | PBM binding z-score [11] | PBM binding z-score [12] | PBM binding z-score [13] | PBM binding z-score [14] | PBM binding z-score [15] | PBM binding z-score [16] | PBM binding z-score [17] | PBM binding z-score [18]
1 | TCTTGTAGATCAACAGGAGGTTAAAAAAGATCGA | 1.2 | 0.996 | 0.773 | 1.21 | -0.0647 | 0.969 | -0.197 | 0.92 | 0.296 | 0.47 | 0.404 | 0.947 | 0.461 | 0.247 | 0.896 | 0.886 | -0.654 | 0.215
2 | CCTAGCAGGCCATTCTGGGTCACTCAAGGCTTGA | 3.36 | 3.51 | -0.645 | -1.57 | 0.115 | 1.61 | -0.27 | 1.71 | -0.611 | 1.75 | 2.48 | 1.3 | 1.75 | 0.405 | 1.14 | 4.1 | 0.668 | 0.435
3 | CTACCAAGGTGAACATGGTCGTTGATTACTATTC | 2.77 | 2.62 | 0.872 | -0.0867 | 0.593 | 0.435 | -0.201 | 1.12 | 0.284 | 1.66 | 1.25 | 1.06 | 1.14 | 0.571 | 0.87 | 2.25 | 1.03 | -0.0794
4 | AGCCAAAGTTCAGGACGAGGTAACGTAAAGCACG | -0.0528 | 1.03 | -0.637 | -0.0617 | 1.29 | 2.65 | 0.942 | 2.64 | 0.246 | 4.33 | 3.29 | 4.54 | 4.18 | 2.63 | 3.05 | 3.87 | 1.74 | 1.79
5 | ACAGACAGGTGAGTGAAGTTAACTCAGCTGGACG | 0.505 | 0.404 | -0.391 | -0.406 | -0.447 | -0.325 | -0.705 | -0.744 | -0.259 | 0.258 | -0.414 | -0.0567 | 0.156 | -0.397 | 0.359 | -0.189 | -1.01 | -0.612
6 | AGAACGAGGGCCCGCTGAGTTGATAGCAGAGTAG | -0.75 | -0.481 | -0.976 | -0.618 | -1.15 | -0.97 | -1.05 | -1.3 | -1.68 | -0.616 | -1.16 | -0.775 | -0.722 | -0.659 | -0.399 | -1.6 | -0.89 | -0.586
7 | AGAATGAGGTTATACGTAGATCTGGGAAGAAAGT | 3.58 | 2.08 | 0.645 | 0.965 | 0.546 | 0.994 | 0.44 | 1.5 | -0.128 | 1.23 | 0.334 | 1.39 | 0.958 | 1.1 | 1.94 | 2.03 | 0.225 | 0.724
8 | CAAACTAGGTCAAGAGGTCAAAGTACGCTTCCCG | 8.34 | 8.65 | 3.41 | 3.08 | 4.62 | 6.26 | 3.22 | 7.37 | 3.18 | 5.45 | 5.69 | 8.23 | 7.27 | 3.15 | 8.07 | 4.23 | 2.61 | 4.76
9 | CCAGACAGGAGAGAAGGTAACTCAGCCTCGATTA | -0.43 | -0.372 | -0.415 | -0.373 | 0.786 | -0.0804 | 0.0829 | -0.197 | 0.0212 | -0.091 | 0.0999 | -0.0304 | 0.0804 | 0.0336 | 0.0715 | 0.145 | 0.357 | 0.0493
10 | ATATGTAGGTTAGCTGGGCTCATTCAGACTAGGC | 6.55 | 5.57 | 1.42 | 1.63 | 0.611 | -0.0149 | -0.367 | 0.11 | 0.493 | 0.456 | 0.13 | 0.263 | 0.55 | -0.108 | 0.38 | 0.702 | -0.522 | -0.144
11 | GGAACGAGGGCATTCGAGTTGATCGCATGGCGAT | 3.31 | 1.97 | -0.808 | -0.537 | -0.069 | 3.96 | 1.47 | 0.882 | -1.16 | 1.68 | 0.71 | 1.11 | 1.52 | 3.18 | 0.775 | 3.44 | -0.598 | 3.38
12 | CGTCCATGGTCAATGCTAGGTCAGTGAAAGCATT | 0.278 | 0.623 | -0.309 | -0.685 | 0.231 | 0.368 | -0.367 | 0.816 | -0.251 | 2.17 | 2.59 | 2.58 | 1.9 | 0.0994 | 0.519 | 1.9 | 0.665 | -0.0955
13 | CCAGACAGGTGAAAGGTAGCTCAGTCTGGTACGC | 2.97 | 1.52 | -1.06 | -0.199 | 0.596 | -0.0966 | -0.482 | 0.905 | -0.063 | 0.738 | 0.293 | 0.352 | 0.242 | -0.0776 | 1.07 | 0.0213 | -0.421 | 0.118
14 | TCTCGGAGGACACGAAGGTCAGAGCTTTCCAGAG | 1.65 | 0.886 | -0.279 | -1.37 | 0.322 | 1.97 | 0.404 | 2.05 | -0.212 | 3.38 | 3.78 | 2.79 | 3.63 | 0.904 | 1.69 | 2.87 | 0.784 | 1.03
